Compounds with a hit are over-represented: about 4.5% of the library has one in this group of screens.
CSC inhib: cancer stem cell viability inhibitors, primary screen, luminescence. cancer stem cell-like cells viability. inhibition, % at 7.5 µM. AID 2717, 2010. hit rate 1.1% among 300,000; in the data active = inhibition above about 75%; tested in HMLE shEcad cells
aSyn 5UTR inh: MLPCN primary screen, SNCA 5' untranslated region; AID 1813, 2009; hit rate 0.82% among 300,000; inhibition, % (tested at 7.5 µM); alpha-synuclein 5'UTR reporter, inhibitor activity; in the data active = inhibition above about 60%;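 also: H4 neuroglioblastoma cells stably carrying SNCA 5'UTR luciferase fusion; 0% = DMSO wells and 100% = positive control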
Mdm2 MdmX PPI: inhibitors of human Mdm2-MdmX association, primary screen, cell-based, luminescence, split luciferase, SaOS-2, uHTS | Protein Mdm4 (Homo sapiens) + E3 ubiquitin-protein ligase Mdm2 (Homo sapiens), … | SaOS-2 split-luciferase Mdm2/MdmX complementation | inhibition, % at 8 µM | hit rate 3% among 330,000;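 active = inhibition of at least 50% at 8 µM in the primary screen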
Target sequence (O15151 whole entry, looked up): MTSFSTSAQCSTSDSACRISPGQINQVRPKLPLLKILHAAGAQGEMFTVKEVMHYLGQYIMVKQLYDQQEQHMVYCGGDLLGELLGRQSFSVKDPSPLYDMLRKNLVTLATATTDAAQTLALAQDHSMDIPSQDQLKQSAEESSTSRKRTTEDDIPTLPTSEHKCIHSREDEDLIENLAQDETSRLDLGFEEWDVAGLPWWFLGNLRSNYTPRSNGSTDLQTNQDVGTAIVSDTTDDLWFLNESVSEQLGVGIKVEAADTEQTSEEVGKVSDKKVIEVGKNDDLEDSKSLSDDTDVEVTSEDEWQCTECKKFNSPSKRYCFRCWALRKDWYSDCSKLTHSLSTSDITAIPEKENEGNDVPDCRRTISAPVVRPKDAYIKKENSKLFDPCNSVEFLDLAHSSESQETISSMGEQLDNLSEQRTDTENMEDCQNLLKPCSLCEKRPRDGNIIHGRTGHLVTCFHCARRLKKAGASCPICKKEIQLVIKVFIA
Target sequence (Q00987 whole entry, looked up): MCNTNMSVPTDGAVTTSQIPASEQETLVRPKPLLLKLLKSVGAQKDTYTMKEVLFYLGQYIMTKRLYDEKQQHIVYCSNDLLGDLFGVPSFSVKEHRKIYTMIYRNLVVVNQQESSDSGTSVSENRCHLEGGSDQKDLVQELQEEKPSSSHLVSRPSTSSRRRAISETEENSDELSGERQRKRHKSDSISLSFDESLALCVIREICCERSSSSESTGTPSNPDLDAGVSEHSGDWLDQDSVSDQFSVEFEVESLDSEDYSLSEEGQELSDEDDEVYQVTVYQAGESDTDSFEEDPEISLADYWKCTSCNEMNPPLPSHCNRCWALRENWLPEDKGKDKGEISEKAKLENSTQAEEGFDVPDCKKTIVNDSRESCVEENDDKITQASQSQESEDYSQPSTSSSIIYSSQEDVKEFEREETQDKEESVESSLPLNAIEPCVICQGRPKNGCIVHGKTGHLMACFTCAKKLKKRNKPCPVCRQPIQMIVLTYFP
Gli-Sufu block: Gli-Sufu pathway antagonists, primary screen, luciferase luminescence, Sufu-KO-LIGHT cells, uHTS | AID 588413, 2011 | Sufu-KO-LIGHT fibroblasts, Gli luciferase reporter luminescence | hit rate 0.74% among 340,000 | inhibition, % at 5 µM;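 active = inhibition above about 55%, limit read from the data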;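 also: 0% = DMSO-treated cells and 100% = wells with medium but no cells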
Jurkat NFkB inh: inhibitors of induced NF-kB luciferase reporter, primary screen, TCR NF-kB activation inhibitor project, cell-based, luminescence, uHTS | Jurkat, PMA/ionomycin-induced NF-kB luciferase reporter | inhibition, % at 4 µM | hit rate 0.53% among 330,000 | AID 435003, 2010; in the data active = inhibition above about 50%
697 NFkB inh: inhibitors of PMA/ionomycin-induced NF-kB reporter, 697 cells, primary screen, B-cell NF-kB inhibitor project, cell-based, luminescence, uHTS. inhibition, % at 4 µM. 697 B-cell NF-kB luciferase reporter, 16 h. hit rate 0.33% among 330,000; in the data active = inhibition above about 35%
Jurkat NFkB conf: PMA/ionomycin-induced NF-kB reporter inhibitors, Jurkat retest, confirmation, T-cell NF-kB inhibitor project, cell-based, luminescence, single concentration. hit rate 27% among 2,700. Jurkat NF-kB luciferase, 16 h. inhibition, % at 4 µM. shares compounds with Jurkat NFkB inh;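 active = inhibition reaching about 45% at 4 µM in either replicate, limit read from the data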;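 also: plate controls were PMA/ionomycin stimulated DMSO wells for no effect and unstimulated DMSO wells for full effect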
697 NFkB conf: PMA/ionomycin-induced NF-kB reporter inhibitors, 697 retest, confirmation, B-cell NF-kB inhibitor project, cell-based, luminescence, single concentration | shares compounds with 697 NFkB inh | 697 B-cell NF-kB luciferase, 16 h | inhibition, % at 4 µM | hit rate 35% among 2,000 | AID 449746, 2010; in the data active = inhibition mostly above about 28%, no sharp cut-off; inactive = mostly below about 22%
Mdm2-MdmX conf: Mdm2-MdmX complex disruptors, retested hits, confirmation, luminescence, single concentration. shares compounds with Mdm2 MdmX PPI. Mdm2-MdmX binding, luminescent assay. inhibition, % at 8 µM. hit rate 55% among 10,000; in the data active = inhibition above about 40%
FLuc counter: full-length luciferase signal inhibition, confirmation, counter-screen for Mdm2/MdmX interaction inhibitor project, cell-based, single concentration, SaOS-2; SaOS-2 full-length luciferase counterscreen, luminescence; shares compounds with Mdm2 MdmX PPI; inhibition, % at 8 µM; hit rate 77% among 6,200;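 active = mean inhibition at 8 µM reaching about 37%, which flags the compound as non-specific, limit read from the data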;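 also: p53-null SaOS-2 cells with luciferase driven by a doxycycline-inducible promoter; compound on cells about two nights before reading with doxycycline added after day one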
Numbers without * were called inactive; i = inactive; · = not tested or not shown.

SMILES	CSC inhib	aSyn 5UTR inh	Mdm2 MdmX PPI	Gli-Sufu block	Jurkat NFkB inh	697 NFkB inh	Jurkat NFkB conf	Mdm2-MdmX conf	FLuc counter	others
Nc1nc2c(-c3ccc(Br)cc3)nnn2c2ccccc12	0	-25	-6	-86	-152	-258	-126	·	·	697 NFkB conf=-249
CCn1c(C)cc(C(=O)COC(=O)c2ccccc2[N+](=O)[O-])c1C	7	·	96*	87*	59*	41*	94*	96*	53*	697 NFkB conf=47*
CC(C)N(Cc1nccn1C)C(=O)c1cc(COc2ccc(-n3cncn3)cc2)on1	4	14	2	10	-8	0	·	·	·
Clc1ccccc1/C=N/Nc1cc(N2CCOCC2)ncn1	-3	-151	-2	-78	-60	-102	·	·	·
NC(=S)N=Nc1ccc(O)cc1	·	·	·	1	·	·	·	·	·
COc1ccc2sc(NC(=O)c3ccco3)nc2c1	15	22	-43	-99	-89	-281	·	·	·	697 NFkB conf=-238
O=C(Nc1nc2cc3c(cc2s1)OCCO3)C1CCCCC1	·	·	-81	-143	-233	-348	-111	·	·	697 NFkB conf=-371
CC1=NOC(=O)/C1=C\c1ccc(-c2ccc(Br)cc2)o1	·	-39	·	-7	·	·	·	·	·
O=C(Nc1ncccc1O)c1ccc2c(c1)OCCO2	1	-222	6	-40	-60	-290	·	·	·	697 NFkB conf=-185
CC1C/C(=C/c2ccccn2)C(=O)/C(=C/c2ccccn2)C1 (stereo not drawn)	5	89*	98*	34	91*	-76	28	100*	51*
COC(=O)c1cn[nH]c1NC(=S)Nc1ccc(C)cc1Cl	-8	-127	52*	-49	-205	-413	-143	-12	·	697 NFkB conf=-233
FC(F)(F)c1nc2ccccc2n2c(-c3ccc(Cl)cc3Cl)nnc12	·	17	47	-1	-5	-17	·	·	·
CCCCCC(=O)N[C@@H](c1ccccc1)[C@@H](O)C(=O)O[C@H]1C[C@@]2(O)[C@@H](OC(=O)c3ccccc3)C3[C@](C)(C(=O)[C@H](OC(C)=O)C(=C1C)C2(C)C)[C@@H](O)C[C@H]1OC[C@@]31OC(C)=O (stereo partly drawn)	56	87*	72*	-4	72*	-7	56*	74*	43*
Cc1ccc(S(=O)(=O)N2CCC(NC(=O)c3cccc(C)c3)CC2)cc1	-15	24	14	5	4	6	·	·	·
Cc1ccc(C(=O)O/N=C(\N)c2ccccn2)c(Cl)c1	26	108*	96*	48	65*	-8	79*	89*	20
CC(=O)c1ccccc1C(=O)NCc1cccnc1	9	31	0	6	7	9	·	·	·
CCCC(=O)Nc1ccc(-c2nc3cc(C)c(C)cc3o2)cc1	28	-110	-270	-111	-167	-383	-112	·	·	697 NFkB conf=-297
CC(=O)n1cc(N(C(=O)CCl)c2ccc(C)cc2)c2ccccc21	18	89*	99*	4	76*	8	-1	100*	52*
COc1ccc(S(=O)(=O)N2c3cc(C)ccc3OCC2C(C)(C)C)cc1 (stereo not drawn)	47	36	56*	9	51*	-50	17	61*	63*
C=CCN=c1scc(-c2ccccc2)n1/N=C/c1ccccn1	40	-68	79*	-101	-199	i	-89	64*	42*	697 NFkB conf=i
CCOc1ccc(C(C)=O)cc1COc1cccnc1[N+](=O)[O-]	41	-45	58*	-27	54*	-11	19	57*	45*
CCOCCOC(=O)c1[nH]c2c(c1C)C(=O)CC(c1cccs1)C2 (stereo not drawn)	57	85*	54*	31	75*	16	46	61*	92*
O=C(c1ccccc1)c1nn(-c2ccccc2)c(=O)cc1C(F)(F)F	4	-50	44	3	7	-24	·	·	·
COc1ccc2nc(C)cc(N/N=C/c3ccc(F)cc3)c2c1	106*	93*	100*	23	98*	32	89*	100*	51*
Cc1cc(C(F)F)n2nc(C(=O)Nc3sc4c(c3C#N)CCC4)nc2n1	12	-1	-5	-2	-28	8	·	·	·
SMILES	CSC inhib	aSyn 5UTR inh	Mdm2 MdmX PPI	Gli-Sufu block	Jurkat NFkB inh	697 NFkB inh	Jurkat NFkB conf	Mdm2-MdmX conf	FLuc counter	others
CCOC(=O)c1ccc(NC(=O)Nc2ccon2)cc1	78*	64*	53*	42	58*	-7	34	43*	115*
CCOc1ccc(S(=O)(=O)NCc2cccnc2)cc1NC(=O)c1ccccc1	·	·	·	17	·	·	·	·	·
CN(C)c1ccc(C(=O)OCC(=O)c2cccs2)cc1	-1	-33	-178	-96	-151	-80	-87	·	·
COc1ccc(Cn2c(SCc3ccc(C)cc3)nc3cc(OC)c(OC)cc3c2=N)cc1Cl	103*	119*	94*	30	64*	15	63*	100*	51*
CC(C)(C)[C@H](N)C(=O)N[C@H]1CCC2C3CC=C4C[C@@H](O)CC[C@]4(C)C3CC[C@@]21C (stereo partly drawn)	104*	·	100*	-3	61*	8	37	100*	52*
CC1CC(C)CN(C(=O)COC(=O)CNC(=O)C23CC4CC(CC(C4)C2)C3)C1 (stereo not drawn)	-4	-8	3	-21	13	10	·	·	·
O=C(c1ccc(F)cc1)C(CN1CCOCC1)c1ccccc1 (stereo not drawn)	·	-9	64*	11	53*	-137	12	43*	38*
COc1ccc(/C=N/Nc2nc(C)c([N+](=O)[O-])c(N(C)c3ccccc3)n2)cc1OC	7	15	11	1	-12	2	·	·	·
O=C(NCc1ccccc1)c1c(Cl)nc(Cl)c(Cl)c1Cl	68	99*	100*	1	51*	6	13	94*	53*
CC(C)(C)C1C/C(=C/c2ccccn2)C(=O)/C(=C/c2ccccn2)C1 (stereo not drawn)	67	103*	100*	66*	100*	105*	-5	100*	51*	697 NFkB conf=-124

Compound activity: PubChem, several laboratories
